A selection follows.
aSyn 5UTR act – Activators via SNCA 5'UTR binding, MLPCN. alpha-synuclein 5'UTR reporter, activators screen. activity score, % (tested at 7.5 µM), hits read low. 300,000 tested, 7.1% active. AID 1814; in the data active = activity score below about -60%
The depositor's hits bear a star.

SMILES	aSyn 5UTR act
O=Nc1c(-c2c(O)[nH]c3cc(Br)ccc23)[nH]c2ccccc12	76.6
COc1ccccc1NC(=O)c1ccc(-c2ccccc2F)o1	-145.4*
COc1ccc(NC(=O)c2ccc3nc(C)sc3c2)cc1	-123.7*
C/C(N)=C(/C#N)C(=O)CSc1nnc(-c2ccc3c(c2)OCO3)o1	59.7
COC(=O)c1cccc(NC(=O)C2COc3ccccc3O2)c1 (configuration not stated)	-137.4*
O=c1cc(-c2ccccc2F)oc2ccccc12	-111.1*
CC(=O)Nc1ccc(S(=O)(=O)N2CCN=C2SCc2ccc(C)cc2)cc1	-72.0*
CN(C)/C=C(\C#N)C(=O)Nc1ccc(F)cc1	-95.8*
Cc1[nH]n(-c2ccccc2)c(=O)c1N=Nc1ccc(F)cc1	-80.6*
Cc1ccc(C2=CSC3=NNC4(CCCCC4)NN23)cc1	-126.0*
Cc1ccc(OCc2nnc(N)s2)cc1C	-62.3*
COc1cc(OC)cc(C(=O)Nc2ccc(C(=O)c3ccncc3)cc2)c1	-71.9*
Clc1ccccc1CSc1nc2ccncc2[nH]1	-78.9*
CC(=O)c1sc(Nc2nc3ccc(F)cc3s2)nc1C	-216.3*
O=C1/C(=C\c2ccc3c(c2)OCO3)CCC/C1=C/c1ccc2c(c1)OCO2	-93.5*
Cc1ccccc1-c1nnc(-c2ccc(Br)cc2)o1	-175.0*
Fc1ccccc1CSc1nnc(-c2cccnc2)o1	-68.8*
Cc1cccc(NS(=O)(=O)c2ccc(NC(=O)CN(c3cc([N+](=O)[O-])ccc3C)S(C)(=O)=O)cc2)c1	101.0
COC(=O)c1ccc(COC(=O)CCC(=O)c2cccs2)cc1	-84.4*
Cc1cc(C)cc(C(=O)Nc2nc3ccccc3[nH]2)c1	-139.1*
O=Cc1[nH]c2ccccc2c1N(C(=O)CCl)c1ccc([N+](=O)[O-])cc1	84.2
O=C(Nc1ccc(-c2noc(-c3ccccc3F)n2)cc1)c1cccs1	-76.7*
CC(=O)Oc1ccc(C(=O)Nc2ccc(C3(C#N)CCCC3)cc2)cc1	-142.1*
COc1ccc(CCn2nc(C)c([N+](=O)[O-])c2C)cc1	-101.0*
N/C(=N/OC(=O)c1ccccc1Cl)c1nonc1N	-84.9*
SMILES	aSyn 5UTR act
CCOC(=O)c1sc(N/N=C/c2ccccc2)nc1C	-207.1*
c1ccc(-c2noc(-c3cccc4ccccc34)n2)cc1	-179.4*
COc1cc(/C=N/NC(=O)c2nnn(-c3nonc3N)c2C(C)C)ccc1OCc1ccc(F)cc1	-143.1*
CC(=O)Nc1ccc(-c2csc(Nc3cccc(C)n3)n2)cc1	-181.7*
CCOC(=O)c1c(C)[nH]c(C(=O)CN2C(=O)NC3(CCCC3)C2=O)c1C	-67.4*
Cc1ccc(C(=O)Nc2ncc(C)s2)o1	-119.0*
CCOc1ccc2c(c1)c(N=Nc1cccc(C(=O)O)c1)c(O)n2C	-179.4*
O=C1c2ccccc2C(=O)c2[nH]c(=O)[nH]c21	93.0
CCOC(=O)c1c(C)[nH]c(C(=O)OCc2ccccc2)c1C	-165.4*
CCOC(=O)c1cc(-c2ccccc2)nn1Cc1cc(C)no1	-81.0*
CC(C)c1ccc(C(=O)Nc2ccc(CN3CCOCC3)cc2)cc1	-68.1*
Cc1ccc(-c2nn3cnnc3c3ccccc23)cc1C	64.2
CCN(C(=O)CN1C(=O)S/C(=C\C=C\c2ccccc2)C1=O)C1CCS(=O)(=O)C1 (configuration not stated)	-117.6*
CNc1nc(-c2ccccc2)[n+](-c2ccc(C)cc2)s1	-115.6*
O=C(CCc1ccccc1)Nc1ccc2c(c1)OCO2	-122.8*
O=C1C(Cl)=C(Nc2ccccc2O)C(=O)N1c1ccccc1	-93.5*
CCOc1ccc(N(CC(=O)Nc2ccc(C)c(C)c2)S(C)(=O)=O)cc1	-171.1*
Cc1nn(-c2ccccc2)c(Cl)c1/C=N/NC(=O)c1ccco1	-106.0*
Nc1c(C(=O)Nc2ccccc2Cl)nnn1-c1ccc2c(c1)OCCO2	-216.0*
CN(C)c1ccc(NC(=O)/C=C/c2c(Cl)cccc2Cl)cc1	-80.1*
Cn1c(SCc2ccccc2)nnc1-c1ccc2c(c1)OCO2	-191.8*
Cc1cc(NC(=O)c2sc3ccccc3c2O)no1	-64.4*
CC(=O)N1CCc2cc(N=NC3=C(O)CCCC3=O)ccc21	-100.2*
O=C(O)CCCc1ccc2c(c1)CCc1ccccc1-2	108.5
Cc1ccc(NC(=O)N2CCc3ccccc3C2)cc1	-212.4*
SMILES	aSyn 5UTR act
Cc1cccc2c(N=Nc3ccccc3)c(O)[nH]c12	-112.1*
COc1ccccc1C(=O)Nc1ccc(NC(=O)c2ccco2)cn1	-80.5*
CC1SCC(=NOCc2ccccc2)CS1 (configuration not stated)	-88.5*
Cc1ccc(NC(=O)c2ccnc(C(C)(C)C)c2)cc1	-126.9*
COc1ccc(-c2cc(C(=O)N3CCCC3)no2)cc1OC	-122.9*
Cc1ccc2c(CN(C)Cc3ccccc3)cc(=O)oc2c1C	-80.0*
O=C(N/N=C\c1ccc(Cl)s1)c1cccs1	-67.2*
